# PubChem BioAssay AID778 (Sanford-Burnham Center for Chemical Genomics, 2007)
# The campaign covered roughly 96,000 compounds. About 20,000 (21%) were called active.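 The calls were made as follows: active = CYP2C19 inhibition above a set limit at 5 µM in the primary screen (cut at about 50% in these data); inactive = the rest.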 Not all results are given here.
# Target: Cytochrome P450 2C19 (Homo sapiens) (UniProt P33261)
# Experiment: blockers of cytochrome P450 2C19 activity – biochemical, luminescence, ADME assay, primary screen (AID 778);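 also: plate controls were negative control wells for no effect and 2.5 mM tranylcypromine positive control for full effect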
# Details: CYP2C19 Supersomes, luciferin-H EGE luminescence, 30 min; at 5 µM; active compounds read high
# Cytochrome P450 2C19 (Homo sapiens), sequence (P33261 whole entry, looked up): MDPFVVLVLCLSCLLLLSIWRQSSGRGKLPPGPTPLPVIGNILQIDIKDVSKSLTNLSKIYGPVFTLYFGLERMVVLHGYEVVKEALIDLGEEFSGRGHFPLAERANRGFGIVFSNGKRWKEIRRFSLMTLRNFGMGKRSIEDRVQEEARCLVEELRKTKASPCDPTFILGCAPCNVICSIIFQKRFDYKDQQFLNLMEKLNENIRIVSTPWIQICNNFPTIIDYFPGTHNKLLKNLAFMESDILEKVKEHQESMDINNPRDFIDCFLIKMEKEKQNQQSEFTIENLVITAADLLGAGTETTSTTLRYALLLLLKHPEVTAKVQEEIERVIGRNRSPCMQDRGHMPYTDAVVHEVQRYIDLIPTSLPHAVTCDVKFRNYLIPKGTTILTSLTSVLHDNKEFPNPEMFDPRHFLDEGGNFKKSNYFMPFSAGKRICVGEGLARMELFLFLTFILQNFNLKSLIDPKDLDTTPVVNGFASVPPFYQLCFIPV
row,Structure (SMILES),inhibition
1,COc1ccc(OC)c2[nH]c(=O)c(CCNC(=O)C(C)(C)C)cc12,13.1% (inactive)
2,Cc1ccc2nc(NC3=NCN(CCc4ccccc4)CN3)nc(C)c2c1,-14.5% (inactive)
3,COc1ccc(S(=O)(=O)Nc2ccc(F)cc2)c(C)c1C,94.9% (active)
4,CSCCC(NC(N)=O)C(=O)N(C)CC(=O)Nc1ccc(C)cc1 (stereo unspecified),3.3% (inactive)
5,Cc1cccc(COc2ccccc2/C=N/Nc2ccc([N+](=O)[O-])cc2)c1,16.5% (inactive)
6,COc1cc(OC)cc(C(=O)Nc2ncc3c(n2)CC(C)(C)CC3=O)c1,9.1% (inactive)
7,CC1(C)CC(CC(=O)O)C(=O)O1 (stereo unspecified),-11.1% (inactive)
8,Cc1occc1C(=O)Nc1cccc(Cn2cccn2)c1,57% (active)
9,O=C(O)C1CC=CCC1C(=O)NCCc1ccccc1 (stereo unspecified),-8.8% (inactive)
10,O=C(Nc1ccccc1)OCc1cn(-c2ccc(Cl)cc2)nn1,-1.4% (inactive)
11,CCC(=O)c1ccc(OCC(O)CN2C(=O)NC(C)(C)C2=O)cc1 (stereo unspecified),31.7% (inactive)
12,O=C1CSC2=NCN(c3ccccc3)CN12,3.1% (inactive)
13,c1ccc(-c2cc(-c3nnc4sc(-c5ccccn5)nn34)[nH]n2)cc1,10.4% (inactive)
14,CCc1nc(Nc2ccc3nccnc3c2)c2oc3ccccc3c2n1,-11.6% (inactive)
15,CCN(CC)CCN1C(=O)C(=O)/C(=C(/O)c2ccc(OC)c(OC)c2)C1c1ccccn1 (stereo unspecified),-1.7% (inactive)
16,O=C(CCCOc1ccccc1)NCc1ccco1,36.6% (inactive)
17,CCOc1c2ccc(C(=O)NC3CCCc4ccccc43)cc2nn1CC (stereo unspecified),29.9% (inactive)
18,COc1ccc(Cc2nnc(SCC(=O)c3cccc([N+](=O)[O-])c3)n2C)cc1,15.5% (inactive)
19,CN(C)CCCNC(=O)c1ccc2[nH]c3ccccc3c2c1,10.5% (inactive)
20,CCOc1ccc(C(=O)NC(C(=O)NCc2ccccn2)C(C)C)cc1 (stereo unspecified),26.7% (inactive)
21,Cc1c(CCO)c(=O)[nH]n1C(=O)c1c(F)cccc1F,10% (inactive)

row,Structure (SMILES),inhibition
1,CCCC(NS(=O)(=O)c1ccc(OC)cc1)C(=O)O (stereo unspecified),-12.7% (inactive)
2,COc1ccccc1-n1nnnc1S(=O)(=O)Cc1ccc(Cl)cc1,58.4% (active)
3,CCc1nnc(NC(=O)CSc2nc3c(c(=O)n2-c2ccccc2OC)SCC3)s1,11.4% (inactive)
4,COc1ccc(NC(=O)CC2COc3ccccc3O2)c(OC)c1 (stereo unspecified),85.5% (active)
5,CCCCC(=O)N(c1ccc(OC)cc1)C1C=CS(=O)(=O)C1 (stereo unspecified),19.8% (inactive)
6,CCCN(CCC)C(=O)C1c2ccccc2Oc2ccccc21,57.1% (active)
7,COC(=O)Cn1nc(-c2ccccc2)c2cc(Cl)ccc21,21.2% (inactive)
8,CC1CCC(N2CC(=O)N(Cc3ccc4c(c3)OCO4)C(c3ccc(F)cc3)C2=O)CC1 (stereo unspecified),20.3% (inactive)
9,O=S(=O)(c1ccc2ccccc2c1)N1CCN(S(=O)(=O)N2CCOCC2)CC1,20.2% (inactive)
10,O=C(c1ccccc1)N1CCN(C(=O)N2CCCCC2)CC1,39.7% (inactive)
11,Cc1cc(O)cc(O)c1C(=O)Cc1cnn(-c2ccccc2)c1,56.7% (active)
12,Fc1ccc(OCc2nn3c(Cn4nnc5ccccc54)nnc3s2)cc1,26.6% (inactive)
13,CCOc1ccc(S(=O)(=O)Nc2ccc(S(=O)(=O)Nc3cc(OC)ccc3OC)cc2)cc1,91.8% (active)
14,COc1ccc(OCC(=O)NCCc2ccc(S(N)(=O)=O)cc2)cc1,19.4% (inactive)
15,CCOC(=O)N1CCN(Cc2nc(N)nc(Nc3ccc(C)cc3)n2)CC1,36.2% (inactive)
16,NC(=O)c1ncc(C(F)(F)F)cc1Oc1ccc(F)cc1,31.9% (inactive)
17,CC12CCC(C(=O)N(CCC#N)CCC#N)(CC1=O)C2(C)C (stereo unspecified),-14% (inactive)
18,Oc1c(C(c2cccs2)N2CCN(c3ccc(F)cc3)CC2)sc2ncnn12 (stereo unspecified),87.6% (active)
19,Cc1cccc(N=C2NC(=O)CS2)c1C,7.4% (inactive)
20,O=C(O)c1ccc(-n2cccc2)cc1O,5.6% (inactive)
21,N=c1c2c3c(sc2ncn1CCCN1CCOCC1)CCCCC3,7.8% (inactive)

row,Structure (SMILES),inhibition
1,COc1ccccc1N1CCN(Cc2nnnn2CCc2ccccc2)CC1,75.4% (active)
2,COc1cc(C(=O)Nc2nccs2)cc(OC)c1OC,17.9% (inactive)
3,S=C(NCCC1=CCCCC1)Nc1ccccc1,46.9% (inactive)
4,CCc1nc(C)ccc1OCC(=O)N(CC)CC,0.2% (inactive)
5,CCCc1cc(=O)[nH]c(SCc2ccc(C#N)cc2)n1,65.1% (active)
6,CCOC(=O)c1cnc(SCC(=O)NCc2ccco2)nc1N,-1.2% (inactive)
7,O=C(CCC(=O)OCc1cccc(C(=O)Oc2ccccc2)c1)Nc1cccc2ccccc12,3.8% (inactive)
8,Fc1cnc(N2CCOCC2)nc1NCc1ccccc1,46.1% (inactive)
9,CC(NC(=O)c1ccc(Cl)cc1)C(=O)N1CCCCC1 (stereo unspecified),77.5% (active)
10,O=C(Nc1ccccc1N1CCCCC1)c1cccc(F)c1,19% (inactive)
11,O=C(C(Cc1ccccc1)n1cccc1)N1CCN(C2CCCCC2)CC1 (stereo unspecified),98.1% (active)
12,CC(C)CCn1c(CN(C)Cc2ccccc2)nc2c1c(=O)n(C)c(=O)n2C,42.8% (inactive)
13,CSc1ccc(CCNC(=O)C2CCN(c3nnc(-n4cccc4)s3)CC2)cc1,28.8% (inactive)
14,COC(=O)c1cc(Cl)c(NC(=O)c2ccco2)cc1OC,9.4% (inactive)
15,Cc1cc(C(=O)Nc2c(C)n(C)n(-c3ccccc3)c2=O)cs1,-14% (inactive)
16,Cc1ccc(C(=O)NCCNS(=O)(=O)c2ccccc2)cc1,81.4% (active)
17,Cc1nn(-c2ccccc2)c(Cl)c1C(=O)Nc1ccccc1,39.2% (inactive)
18,Cc1ccc2nc(Nc3ccccc3O)nc(-c3ccccc3)c2c1,10.3% (inactive)
19,C=CCn1c(-c2ccc3[nH]c(C)c(C)c3c2)n[nH]c1=S,29.1% (inactive)
